Experiment in all cases: NCI-60 one-dose screen, 48 h (100 = growth as untreated, 0 = no growth, -100 = all killed)
Details in all cases: 10 µM unless noted

For assay [1], the system named is NCI-H23 lung.
The test system of assay [2] is NCI-H226 lung.
The subject of assay [3] is HOP-62 NSCLC.
Assay [4] deals with NCI-H460 lung.
Assay [5] relates to HOP-92 NSCLC.
Assay [6] relates to NCI-H522 lung.
Assay [7] concerns A549/ATCC NSCLC.
For assay [8], the system named is 786-0 renal.
Assay [9] concerns COLO 205 colon.
Assay [10] deals with DU-145 prostate.
Assay [11] deals with K-562 leukemia.
Assay [12] deals with MALME-3M melanoma.
Assay [13] relates to MDA-MB-231 breast.
Assay [14] relates to RXF 393 renal.
Assay [15] deals with SF-268 CNS.
In assay [16] the test system is SF-295 CNS.
Assay [17] relates to SF-539 CNS.
Assay [18] relates to UACC-257 melanoma.
Assay [19] concerns M14 melanoma.
Assay [20] deals with NCI-H322M lung.

Growth data for six compounds are collected here from PubChem BioAssay (NCI).

Molecules are shown by their SMILES. Where “and” joins values, the source holds several entries; their conditions need not be identical. Identical values can stand only once. About 83,000 compounds went through this panel and 20% of them were active in at least one assay; those are over-represented in the sample as a whole.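 Interpretation: 100, growth as untreated; towards 0, rising growth inhibition; 0, no net growth; 0 to -100, cell death. Compounds scoring below 10 were considered active.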 Calls of active or inactive are those of the source.

For `Cc1cc(N)c2ccccc2[n+]1CCCCCCCCCC[n+]1c(C)cc(N)c2ccccc21`, the growth in assay [1] is 5.83% (active) and -29.4% (active); in assay [2] it was 13.8% (inactive) and 31.5% (inactive); in [3], 16.3% (inactive) and 25.4% (inactive); in assay [4], 1.44% (active) and -18.2% (active); in assay [5], -22.2% (active) and 7.42% (active); in assay [6], -8.65% (active) and -8.09% (active). Moreover, the growth is 29.9% (inactive) and -17% (active) in [7]; 18.7% (inactive) and 20.8% (inactive) in [8]; -50.2% (active) and -45.7% (active) in assay [9]; 31.3% (inactive) and -73.8% (active) in assay [10]; -7.04% (active) and -39.8% (active) in assay [11]; -15.7% (active) and 10.5% (inactive) in assay [12]. Moreover, the growth in assay [13] is 18.9% (inactive) and 1.88% (active); in [14], -30.2% (active); in assay [15], 23.2% (inactive) and 27.9% (inactive); in assay [16], -45.6% (active) and 8.47% (active); in assay [17] it was -8.43% (active) and -37.4% (active); in [18] it was 33.5% (inactive) and 5.36% (active). For the same compound, the growth in assay [19] is 3.53% (active).

`Cc1c2ccccc2c(C)c2c1ccc1ccccc12`: the growth in assay [1] is 81.6% (inactive); in assay [2] it was 100% (inactive); in assay [3], 95.1% (inactive); in [4], 87.6% (inactive); in [6] it was 79.5% (inactive); in assay [7], 78.4% (inactive). Also, the growth in [8] is 91.5% (inactive); in [9] it was 94.6% (inactive); in [10], 97.5% (inactive); in assay [11] it was 85.1% (inactive); in assay [12], 88.8% (inactive); in [13], 89.8% (inactive). Moreover, the growth was 96.3% (inactive) in [14]; 98.5% (inactive) in assay [15]; 96.9% (inactive) in [16]; 92.3% (inactive) in assay [17]; 94.7% (inactive) in assay [18]; 86.8% (inactive) in assay [19].

For the compound `CCC(CCCN(CC)CCc1ccccc1)OC(=O)c1cc(OC)c(OC)c(OC)c1` (stereo not drawn), the growth was 81.5% (inactive) in assay [1]; 89.7% (inactive) in assay [2]; 68.7% (inactive) in [3]; 101% (inactive) in [4]; 86.4% (inactive) in assay [5]; 69.6% (inactive) in [6]. Also, the growth in [7] was 75.1% (inactive); in [8], 89.9% (inactive); in assay [9], 81.1% (inactive); in assay [10], 104% (inactive); in [11] it was 76.4% (inactive); in [12], 98.9% (inactive). Also, the growth is 78.8% (inactive) in assay [13]; 89.7% (inactive) in [14]; 82.7% (inactive) in assay [15]; 90.1% (inactive) in assay [16]; 93.1% (inactive) in assay [17]; 85.4% (inactive) in [18]. Besides, in assay [19], the growth was 90.1% (inactive).

As for `COC(=O)c1nc(=S)[nH]c(C(=O)OC)c1C(=O)c1ccccn1`, the growth was 9.58% (active) in assay [2]; 56.5% (inactive) in assay [20]; 40% (inactive) in assay [3]; 38.6% (inactive) in assay [4]; 47.9% (inactive) in assay [5]; 61.8% (inactive) in assay [6]. The growth in assay [7] was 107% (inactive); in assay [8], 26.7% (inactive); in assay [9], 21.1% (inactive); in assay [10] it was 39.5% (inactive); in [11], 17.7% (inactive); in [12], 30.7% (inactive). The growth in assay [13] was 33.6% (inactive); in assay [14] it was 43.2% (inactive); in [15], 34.3% (inactive); in assay [16], -1.15% (active); in assay [17] it was 15.6% (inactive); in [18], 75.7% (inactive). Also, in assay [19], the growth was 17.9% (inactive).

In the case of `COc1ccc2nc3cc(Cl)ccc3c(NCCNc3c4ccc(Cl)cc4nc4ccc(OC)cc34)c2c1`, the growth in [1] is -73% (active); in assay [2], -54.7% (active); in [3] it was -80.4% (active); in [4] it was -68.7% (active); in assay [5], -72.7% (active); in assay [6], -90.7% (active). Further, the growth in assay [7] is -74.5% (active); in assay [8] it was -88% (active); in assay [9], -74.9% (active); in [10], -95.4% (active); in [11], -52.7% (active); in assay [12], -77.4% (active). The growth was -78.9% (active) in [13]; -93% (active) in assay [14]; -82.6% (active) in assay [15]; -93.2% (active) in assay [16]; -85.5% (active) in assay [17]; -89.6% (active) in assay [18]. Besides, the growth in [19] is -74.2% (active).

For `N#CSCc1ccc(CSC#N)c(Cl)c1`, the growth in [1] was 85.1% (inactive); in assay [2], 93.1% (inactive); in assay [3], 129% (inactive); in [4], 75.5% (inactive); in [5] it was 4.78% (active); in assay [6], 15.7% (inactive). Besides, the growth in assay [7] is 75.8% (inactive); in assay [8], 73.2% (inactive); in assay [9] it was 45% (inactive); in assay [10] it was 42.5% (inactive); in assay [11], 33.8% (inactive); in assay [12], 54.3% (inactive). Also, the growth in assay [13] was 52.5% (inactive); in assay [14] it was 72.2% (inactive); in assay [15], 65.8% (inactive); in [16] it was 102% (inactive); in [17] it was 58.8% (inactive); in assay [18], 67.6% (inactive). In addition, in [19], the growth was 50.7% (inactive).
